Most compounds without a hit are left out; they make up all but 1.5% or so of the library.
CD11b adhes enh: enhancers of CD11b/CD18 adhesion to fibrinogen, primary screen, K562 cells, luminescence; Integrin beta-2 (Homo sapiens) + Integrin alpha-M (Homo sapiens), P05107+P11215; ATPlite luminescence; activation, % at 10 µM; 93,000 tested, 0.07% active; AID 1499, 2009;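 active means 10 µM primary screen giving 50% or more activity, confirmed by 40% or more on retest at that dose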
Mac1 fbg inh: inhibitors of CD11b/CD18 adhesion to fibrinogen, primary screen, K562 cells, luminescence | Integrin beta-2 (Homo sapiens) + Integrin alpha-M (Homo sapiens), P05107+P11215 | ATPlite luminescence; Mn2+ added to activate the integrin | inhibition, % at 10 µM | 93,000 tested, 0.54% active;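 active means primary inhibition of 50% or more at 10 µM, then 40% or more on retest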
MRP1 act: H69AR viability gain despite doxorubicin, primary screen, MRP-1 activator project, H69AR cells, CellTiter-Glo | viability rescue | viability increase, % at 10 µM | 140,000 tested, 0.61% active;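 active means viability gain under doxorubicin at or above a set limit, the compound median plus 3 SD, cut at about 4.7% in these data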;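 further: MRP-1 overexpressing cells given doxorubicin 25 µM after compound pretreatment; 18-22 h compound pretreatment then 72 h with doxorubicin before readout; 0% = doxorubicin-only wells and 100% = vehicle-treated cells without doxorubicin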
FAK inh: FAK kinase inhibitors, primary screen, biochemical; inhibition, %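 (tested at 7 µM)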; 97,000 tested, 0.84% active; biochemical FAK kinase activity assay; AID 727, 2007; Focal adhesion kinase 1 (Homo sapiens), Q05397; in the data active means inhibition above about 19%;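 further: 0% = DMSO and 100% = reference compound high control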
Target sequence (Q05397 whole entry, looked up): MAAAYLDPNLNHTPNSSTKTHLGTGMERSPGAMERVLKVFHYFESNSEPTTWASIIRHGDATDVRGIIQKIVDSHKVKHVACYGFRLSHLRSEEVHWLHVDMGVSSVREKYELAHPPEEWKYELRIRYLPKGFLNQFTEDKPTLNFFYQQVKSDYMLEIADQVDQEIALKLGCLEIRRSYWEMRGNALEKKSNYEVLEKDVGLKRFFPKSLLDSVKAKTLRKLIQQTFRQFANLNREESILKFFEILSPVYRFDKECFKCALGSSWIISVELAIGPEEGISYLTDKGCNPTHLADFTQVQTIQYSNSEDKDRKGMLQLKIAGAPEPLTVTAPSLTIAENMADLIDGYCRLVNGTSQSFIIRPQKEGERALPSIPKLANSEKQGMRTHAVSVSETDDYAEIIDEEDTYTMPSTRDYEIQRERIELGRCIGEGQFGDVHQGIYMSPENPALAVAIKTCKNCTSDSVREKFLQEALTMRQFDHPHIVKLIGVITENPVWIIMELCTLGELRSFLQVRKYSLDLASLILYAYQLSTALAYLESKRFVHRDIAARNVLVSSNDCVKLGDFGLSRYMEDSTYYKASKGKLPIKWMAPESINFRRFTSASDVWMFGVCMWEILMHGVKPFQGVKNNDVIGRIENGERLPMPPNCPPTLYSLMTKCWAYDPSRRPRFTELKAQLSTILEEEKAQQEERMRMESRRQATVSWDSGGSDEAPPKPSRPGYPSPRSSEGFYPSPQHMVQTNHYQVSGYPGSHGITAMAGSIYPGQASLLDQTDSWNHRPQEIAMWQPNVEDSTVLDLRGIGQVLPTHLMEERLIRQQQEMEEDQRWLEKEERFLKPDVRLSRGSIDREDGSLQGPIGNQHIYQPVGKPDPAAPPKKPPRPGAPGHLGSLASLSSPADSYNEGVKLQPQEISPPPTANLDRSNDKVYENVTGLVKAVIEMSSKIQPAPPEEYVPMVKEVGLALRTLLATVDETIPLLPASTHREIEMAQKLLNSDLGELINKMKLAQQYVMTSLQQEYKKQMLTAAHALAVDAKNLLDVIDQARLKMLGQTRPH
MRP reversal: reversal of MRP1-mediated doxorubicin resistance, primary screen, H69AR cells, doxorubicin co-treatment; H69AR cells + 2 uM doxorubicin, CellTiter-Glo, 72 h; differential viability (reversal), % at 10 µM; 85,000 tested, 0.04% active; AID 602, 2007;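 active means viability drop by adding the cancer drug above about 55%, with treated viability meeting a 40% cutoff, limit read from the data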;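 further: viability without doxorubicin minus viability with 2 µM doxorubicin for each compound; larger differential means the compound sensitizes cells more to doxorubicin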
Phagocytosis inh: inhibitors of macrophage phagocytosis, primary screen, imaging, J774A.1 cells, IgG beads. inhibition, % at 5 µM. J774A.1 macrophage IgG-bead phagocytosis. 110,000 tested, 0.07% active;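 active means inhibition above the mean of the plate negative controls plus 5 SD, cut at about 13% in these data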;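 further: phagocytic index as fraction of beads internalized from green versus red external bead signal; plate controls were DMSO negative control for no effect and cytochalasin-D positive control for full effect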
An asterisk follows results filed as active; nt = no result given.

SMILES | CD11b adhes enh | Mac1 fbg inh | MRP1 act | FAK inh | MRP reversal | Phagocytosis inh
Cc1cc(-c2csc(NC(=O)c3ccccc3C(F)(F)F)n2)c(C)n1Cc1ccccc1 | 4.7 | -11.0 | 0.3 | nt | nt | -2.1
O=C(COC(=O)C1CCN(/C=C/C(=O)C(F)(F)F)CC1)Nc1cccc(F)c1 | nt | nt | -1.0 | nt | nt | -0.4
CCOc1ccc(/C(O)=C2/C(=O)C(=O)N(CC3CCCO3)C2c2cccs2)cc1 (centres undefined) | nt | nt | -1.7 | nt | nt | -3.1
Nn1c(SCC(=O)Nc2ccccc2F)nc2ccccc2c1=O | -2.5 | -8.5 | 8.8* | -0.9 | 10.6 | 2.6
CCc1ccc(OCC(=O)NC(NC(=S)Nc2ccc(C)cc2C)C(Cl)(Cl)Cl)cc1 (centres undefined) | 50.0* | -3.8 | -2.4 | -4.5 | nt | -0.8
O=C(CCc1ccccc1O)N/N=C/c1ccc(Sc2cccc3cccnc23)o1 | -5.3 | 16.7 | -3.4 | 0.5 | 1.0 | 0.4
COc1cc(NC(=S)NC2CC2)c(OC)cc1Cl | nt | nt | -1.9 | nt | nt | -4.2
Cc1cccc2cc(CN(CCN(C)C)C(=S)Nc3ccccc3)c(=O)[nH]c12 | nt | nt | -0.7 | nt | nt | -1.2
Cc1onc(-c2c(F)cccc2Cl)c1C(=O)Nc1sc2c(c1C#N)CCC(C(C)(C)C)C2 (centres undefined) | nt | nt | 11.4* | -1.1 | -0.3 | nt
Cc1ccc(Nc2nc(CSc3nnnn3C)cs2)cc1 | -3.3 | 23.0 | 5.4* | 0.2 | 25.4 | -0.6
COc1cccc(C(=O)Nc2cccc(C(=O)NCC(C)C)c2)c1 | nt | nt | -4.0 | nt | nt | -3.9
CCOC(=O)C(Oc1ccc2c(-c3ccccc3)cc(=O)oc2c1C)c1ccccc1 (centres undefined) | -5.9 | 9.7 | 4.7* | nt | nt | -7.5
N#Cc1nc(COc2ccc(Br)cc2)oc1N1CCCCCC1 | 0.9 | -1.9 | 6.5* | -1.6 | 8.4 | 0.4
O=C(NC1CCCCC1)c1cccnc1C(=O)O | nt | nt | -1.2 | 1.7 | 5.4 | nt
COc1ccc(-c2coc3cc4oc(=O)cc(-c5ccccc5)c4cc23)cc1F | 62.0 | 18.7 | -5.5 | nt | nt | 2.3
CCN(CC)S(=O)(=O)c1cc(NC(=O)C(=O)c2c(-c3ccccc3)cc3ccccn23)ccc1C | -4.7 | 24.1 | 6.9* | -1.7 | 5.3 | 2.0
O=[N+]([O-])c1cccc(NC(=S)NCCc2ccccc2)c1 | -8.4 | 104.1* | -3.6 | nt | nt | -4.0
C=CCOc1c(CNc2ccc(C(=O)O)cc2)cccc1OCC | nt | nt | 6.7* | 3.9 | nt | nt
O=C(Nc1ccncc1)c1ccc2c(c1)C(=O)N(C1CCCCC1)C2=O | -7.4 | 85.8* | 0.3 | 1.6 | 11.6 | 0.2
COC(=O)c1sc2nc(N)c(C#N)cc2c1N | nt | nt | 0.8 | nt | nt | -2.9
Cc1cc(C(=O)Nc2ccccc2)oc1C | nt | nt | -2.4 | -0.5 | 32.1 | nt
Cc1ccsc1CNn1cnnc1SCc1ccc(Cl)cc1 | nt | nt | 6.3* | -1.0 | 19.2 | nt
Cc1ccccc1OCCCCn1cnc2ccccc21 | -6.8 | 95.2* | -0.3 | 1.5 | 0.0 | nt
COc1ccccc1NC(=O)Cc1nn(C)c(=O)c2ccccc12 | -2.8 | 63.8* | -1.1 | -1.7 | 11.7 | -5.3
CN(C)S(=O)(=O)Oc1ccsc1C(=O)Nc1cccc(Cl)c1 | nt | nt | -0.9 | -1.7 | nt | nt
CCc1cc(/C(Cc2ccc3ccccc3n2)=N\O)c(O)cc1O | -9.3 | 60.2* | -2.2 | 2.1 | nt | 1.7
CCc1ccc(/C=C/C(=O)C2C(=O)c3ccccc3C2=O)cc1 | -10.8 | 95.3* | -1.6 | 1.7 | nt | -3.0
COc1ccccc1/C=N/NC(=O)CCn1cnc2ccccc21 | 3.3 | -2.8 | -0.9 | nt | nt | nt
O=C1c2ccccc2-c2onc3ccc(Oc4ccccc4)c1c23 | nt | nt | -7.5 | 36.4* | 1.0 | nt
Cn1c(Cn2cnc3ccccc32)nnc1SCC(=O)CC(=O)Nc1ccccc1 | 1.1 | -5.2 | 1.2 | -4.8 | 12.5 | -0.2

High-throughput results deposited in PubChem BioAssay by several laboratories.
